# Source: PubChem BioAssay (EPA / NIEHS)
# Values joined by “and” are separate entries in the source; they are usually repeats but may differ in a detail not shown here. Equal values may be shown once. Results filed as inconclusive are left out. More than one record can exist for a structure, and the calls need not agree. Active and inactive are the calls of the source. Rule for the calls, unless noted: active = hit-call score of the fitted dose curve at least 0.9, where 1 is the maximum; inactive = score below 0.9.
# Key:
# [1] = molecular target: human Retinoid X Receptor beta (RXRb), RXRB (gene 6257) (UniProt P28702); experiment: ATG_RXRb_TRANS: Attagene TRANS-FACTORIAL HepG2 Assay for human Retinoid X Receptor beta (RXRb) (AID 2283013; active = hit-call score of the fitted dose curve at least 0.9, where 1 is the maximum)
# Summary of the method: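 Read-out: reporter mRNA induction via RT-PCR plus capillary electrophoresis fluorescence, analysed as signal increase relative to DMSO. Cells were human HepG2, transiently transfected with GAL4-UAS reporter constructs and chimeric receptor-Gal4 fusions, dosed for 24 h.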
# [2] = read-out: E-selectin (Homo sapiens) (UniProt P16581); experiment: BSK_3C_Eselectin: BioMAP Diversity Plus: 3C Assay for Eselectin Biomarker Activity (AID 2283015); settings: primary human endothelial cells (HUVEC); actives raise or lower the signal;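 for outcome: cell surface E-selectin protein quantified by ELISA 24 h after dosing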
# Summary of the method: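 Human vascular endothelium from umbilical vein is exposed to test chemicals for 24 h. E-selectin levels are read by ELISA and compared with DMSO controls.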
# [3] = read-out: Interleukin-1 alpha (IL1a), IL1A (gene 3552); experiment: BSK_BE3C_IL1a: BioMAP Diversity Plus: BE3C Assay for Interleukin-1 alpha (IL1a) Biomarker Activity (AID 2283016); settings: primary human bronchial epithelial cells; actives raise or lower the signal
# Summary of the method: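 ELISA read-out of IL-1a from human lung bronchial epithelial primary cells, 24 h post-dose. Gain or loss of signal fitted relative to DMSO negative control.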
# [4] = read-out: Monocyte Chemoattractant Protein-1 (MCP1), CCL2 (gene 6347); experiment: BSK_3C_MCP1: BioMAP Diversity Plus: 3C Assay for Monocyte Chemoattractant Protein-1 (MCP1) Biomarker Activity (AID 2283017); settings: primary human endothelial cells (HUVEC); actives raise or lower the signal
# Summary of the method: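 Endothelial cells from human umbilical vein are dosed with chemical, cultured 24 h, then assayed for MCP-1 by ELISA; both increases and decreases are modelled against DMSO controls.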
# [5] = read-out: Human Leukocyte Antigen - DR isotype (HLADR), HLA-DRA (gene 3122); experiment: BSK_3C_HLADR: BioMAP Diversity Plus: 3C Assay for Human Leukocyte Antigen - DR isotype (HLADR) Biomarker Activity (AID 2283019); settings: primary human endothelial cells (HUVEC); actives raise or lower the signal;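 for outcome: ELISA of cell-surface HLA-DR on HUVEC 24 h after dosing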
# Summary of the method: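 Endothelial cells from human umbilical vein are treated with test chemical; after 24 h, HLA-DR levels are measured by ELISA. Data are fitted in both directions using DMSO as the baseline.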
# [6] = read-out: Interleukin-8 (IL8), CXCL8 (gene 3576); experiment: BSK_3C_IL8: BioMAP Diversity Plus: 3C Assay for Interleukin-8 (IL8) Biomarker Activity (AID 2283020); settings: primary human endothelial cells (HUVEC); actives raise or lower the signal
# Summary of the method: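 HUVEC, 3C stimulation; 24 h compound exposure; IL-8 read by ELISA; gain or loss of signal fitted relative to DMSO control.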
# [7] = read-out: Monokine induced gamma interferon (MIG), CXCL9 (gene 4283); experiment: BSK_3C_MIG: BioMAP Diversity Plus: 3C Assay for Monokine induced gamma interferon (MIG) Biomarker Activity (AID 2283021); settings: primary human endothelial cells (HUVEC); actives raise or lower the signal
# Summary of the method: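 HUVEC, 3C system; 24 h chemical exposure; MIG by ELISA; bidirectional fit vs DMSO baseline.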
# [8] = molecular target: human Thyroid Receptor alpha (THRa1), THRA (gene 7067) (UniProt P10827); experiment: ATG_THRa1_TRANS: Attagene TRANS-FACTORIAL HepG2 Assay for human Thyroid Receptor alpha (THRa1) (AID 2283014; active = hit-call score of the fitted dose curve at least 0.9, where 1 is the maximum)
# Summary of the method: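 First, HepG2 cells receive multiple GAL4-UAS reporter units and the chimeric receptor. They are then dosed for 24 h, after which RNA is reverse-transcribed, amplified, labelled, HpaI-cut and sized by capillary electrophoresis; gain relative to DMSO is scored.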
# Sequence of E-selectin (Homo sapiens) (P16581 whole entry, looked up): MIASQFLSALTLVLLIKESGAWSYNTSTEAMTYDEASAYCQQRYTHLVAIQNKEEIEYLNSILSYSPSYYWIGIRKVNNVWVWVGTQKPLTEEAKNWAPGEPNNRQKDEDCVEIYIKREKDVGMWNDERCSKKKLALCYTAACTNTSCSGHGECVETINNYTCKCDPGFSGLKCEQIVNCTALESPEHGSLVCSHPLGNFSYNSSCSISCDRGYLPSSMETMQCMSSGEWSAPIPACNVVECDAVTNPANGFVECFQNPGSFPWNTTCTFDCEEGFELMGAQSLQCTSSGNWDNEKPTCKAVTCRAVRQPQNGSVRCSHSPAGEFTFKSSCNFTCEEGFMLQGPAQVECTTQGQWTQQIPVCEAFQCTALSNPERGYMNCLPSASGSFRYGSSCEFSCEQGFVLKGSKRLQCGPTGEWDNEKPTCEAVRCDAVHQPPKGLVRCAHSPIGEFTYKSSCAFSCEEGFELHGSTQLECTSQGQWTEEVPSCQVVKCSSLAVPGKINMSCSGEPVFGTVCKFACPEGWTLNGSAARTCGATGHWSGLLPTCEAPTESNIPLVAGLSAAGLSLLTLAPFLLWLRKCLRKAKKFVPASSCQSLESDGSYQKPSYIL
# Sequence of human Retinoid X Receptor beta (RXRb), RXRB (gene 6257) (P28702 whole entry, looked up, the tested form may be a part): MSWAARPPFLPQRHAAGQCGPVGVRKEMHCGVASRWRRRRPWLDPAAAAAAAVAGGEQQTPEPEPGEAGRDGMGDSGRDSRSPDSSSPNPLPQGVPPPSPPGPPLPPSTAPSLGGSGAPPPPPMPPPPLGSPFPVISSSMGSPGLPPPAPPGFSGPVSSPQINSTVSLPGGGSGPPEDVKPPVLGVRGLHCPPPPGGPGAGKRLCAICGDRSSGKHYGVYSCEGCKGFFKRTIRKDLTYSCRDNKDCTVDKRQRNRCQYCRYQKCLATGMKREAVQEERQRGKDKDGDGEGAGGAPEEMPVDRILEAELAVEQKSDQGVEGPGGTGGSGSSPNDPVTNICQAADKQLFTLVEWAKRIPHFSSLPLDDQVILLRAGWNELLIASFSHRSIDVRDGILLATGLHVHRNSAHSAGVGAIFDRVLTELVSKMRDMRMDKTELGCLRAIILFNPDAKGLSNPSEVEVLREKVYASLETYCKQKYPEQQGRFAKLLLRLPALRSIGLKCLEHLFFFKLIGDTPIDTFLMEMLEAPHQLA
# Sequence of human Thyroid Receptor alpha (THRa1), THRA (gene 7067) (P10827 whole entry, looked up, the tested form may be a part): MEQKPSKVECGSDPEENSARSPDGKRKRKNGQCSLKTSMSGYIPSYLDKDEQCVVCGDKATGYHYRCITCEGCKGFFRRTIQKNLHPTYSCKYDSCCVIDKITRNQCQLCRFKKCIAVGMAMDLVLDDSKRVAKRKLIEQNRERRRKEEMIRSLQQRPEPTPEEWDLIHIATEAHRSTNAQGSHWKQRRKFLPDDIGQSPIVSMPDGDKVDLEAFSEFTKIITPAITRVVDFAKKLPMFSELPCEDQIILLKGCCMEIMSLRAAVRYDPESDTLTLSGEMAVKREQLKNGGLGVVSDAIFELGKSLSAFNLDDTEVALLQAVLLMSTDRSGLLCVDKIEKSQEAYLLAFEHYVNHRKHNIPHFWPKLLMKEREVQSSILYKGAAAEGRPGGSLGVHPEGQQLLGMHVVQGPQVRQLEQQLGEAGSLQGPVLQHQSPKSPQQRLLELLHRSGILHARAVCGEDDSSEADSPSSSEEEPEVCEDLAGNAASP
smiles,measurement,setting,value
Nc1ccc(N)c(Cl)c1,outcome,[1],inactive
same,AC50,[2],5.26 µM (active)
same,outcome,[2],inactive
same,AC50,[3],20 µM (active)
same,outcome,[3],inactive
same,AC50,[4],32.4 µM (active) and 31.9 µM (active)
same,AC50,[5],30.2 µM (active) and 31.4 µM (active)
same,outcome,[6],inactive
same,outcome,[7],inactive
CCO[Si](C)(OCC)OCC,outcome,[2],inactive
same,outcome,[3],inactive
same,outcome,[4],inactive
same,outcome,[5],inactive
same,outcome,[6],inactive
same,outcome,[7],inactive
CCN(CC)c1ccc(C(=O)c2ccccc2C(=O)O)c(O)c1,outcome,[8],inactive
Nc1nc2ccccc2[nH]1,outcome,[8],inactive
CCCC(C)CCC(C)=O (configuration not stated),outcome,[1],inactive
same,outcome,[8],inactive
O=C1CCC(=O)N1Cl,outcome,[8],inactive
O=c1cc[nH]c(=S)[nH]1,outcome,[8],inactive
CC(C)=CCCC(C)C=O (configuration not stated),outcome,[1],inactive
same,outcome,[8],inactive
COc1cc(C)ccc1C(C)C,AC50,[1],100 µM (active)
same,outcome,[8],inactive
C=CC=CC=CCCCCC,outcome,[2],inactive
same,outcome,[3],inactive
same,outcome,[4],inactive
same,outcome,[5],inactive
same,outcome,[6],inactive
same,outcome,[7],inactive
COc1ccc(NC(C)=O)cc1N,outcome,[8],inactive
CC(=O)Nc1ccc2c(c1)Cc1cc(NC(C)=O)ccc1-2,outcome,[1],inactive
same,outcome,[8],inactive
C=C[Si](OC(C)=O)(OC(C)=O)OC(C)=O,outcome,[8],inactive
same,outcome,[2],inactive
same,outcome,[3],inactive
same,outcome,[4],inactive
same,outcome,[5],inactive
same,outcome,[6],inactive
same,outcome,[7],inactive
C/C=C\C/C=C/CCCCCCCCOC(C)=O,outcome,[8],inactive
same,AC50,[2],19.6 µM (active)
same,AC50,[3],12.1 µM (active)
same,outcome,[4],inactive
same,AC50,[5],27 µM (active)
same,outcome,[6],inactive
same,outcome,[7],inactive
O=C1CCCCCN1SSN1CCCCCC1=O,outcome,[1],inactive
same,outcome,[8],inactive
CC(=O)OCCC1CCCCC1,outcome,[8],inactive
COC(F)(F)C(F)(C(F)(F)F)C(F)(F)F,outcome,[8],inactive
